Screens from PubChem.
Rows were chosen to be rich in hits. Some 7.6% of all compounds tested hit in one or more screens of this group.
ELG1 DNA repair: inhibitors of ELG1-dependent DNA repair in HEK293T cells. Potency, µM (series often up to 46.1 µM), without a hit: at the top dose activity change, negative = inhibition, usual class: inhibitors. HEK293T ELG1-luciferase reporter, luminescence, 16 h; DNA damage induced by 5-fluorouridine. hit rate 2.3% among 330,000; note: potency is the fitted concentration of half-maximal effect; % is set by controls: 0 for no effect and ±100 for the full control effect; nearly all actives have a fitted effect of over 55% in size
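Luminescence from the luciferase reporter, measured 30 min after ONE-Glo reagent at room temperature, was the read-out. Beforehand, 2,000 cells per well were exposed for 16 hr at 37 °C to 5-fluorouridine together with compound or vehicle.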
p53 reactivator: mutant p53 re-activation in reporter cells | H1299 p53-A138V BP100-luciferase reporter, luminescence, 24 h | Potency, µM (series often up to 92.2 µM), for the others: at the highest dose activity change, positive = activation, hits mostly activators | hit rate 0.063% among 320,000; note: potency is the fitted concentration of half-maximal effect; % of control where 0% means no effect; nearly all actives have a fitted effect of over 45% in size
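H1299 (p53-null), stable ts p53-A138V + BP100-Luc; 1000 cells/well, Opti-MEM/10% FBS; cpd 4 pt, 1:5; 24 h, 37 deg C, 5% CO2; detection reagent 10 min RT; luminescence.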
BRCA1 expr act: activators of BRCA1 expression; MCF7-BRCA1-FFLuc reporter, luminescence, 48 h; response scale: scaled: vehicle 0%, 10 µM genistein 100%; Potency, µM (titrated, usually from 46.1 µM), for inactives: at the highest dose activation, actives largely listed as activators; hit rate 1.1% among 380,000; AID 624202; note: potency is the fitted concentration of half-maximal effect; nearly all actives have a fitted effect of over 80% in size
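Reporter cells (MCF7, BRCA1 promoter-firefly luciferase) received library compounds across a concentration series for 48 h. End-point luminescence was measured and concentration-effect curves derived after normalization.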
RORgamma inh: ROR gamma (mouse) transcription inhibition. P51450. Drosophila S2 Gal4-RORgamma UAS-luciferase reporter, 20 h. Potency, µM (highest dose often 53.6 µM), for inactives: top-dose activity change, negative = inhibition, usual class: inhibitors. hit rate 5.4% among 310,000. AID 2551; note: potency is the fitted concentration of half-maximal effect; % is set by controls: 0 for no effect and ±100 for the full control effect; nearly all actives have a fitted effect of over 60% in size
Target sequence (P51450 whole entry, looked up, the tested form may be a part): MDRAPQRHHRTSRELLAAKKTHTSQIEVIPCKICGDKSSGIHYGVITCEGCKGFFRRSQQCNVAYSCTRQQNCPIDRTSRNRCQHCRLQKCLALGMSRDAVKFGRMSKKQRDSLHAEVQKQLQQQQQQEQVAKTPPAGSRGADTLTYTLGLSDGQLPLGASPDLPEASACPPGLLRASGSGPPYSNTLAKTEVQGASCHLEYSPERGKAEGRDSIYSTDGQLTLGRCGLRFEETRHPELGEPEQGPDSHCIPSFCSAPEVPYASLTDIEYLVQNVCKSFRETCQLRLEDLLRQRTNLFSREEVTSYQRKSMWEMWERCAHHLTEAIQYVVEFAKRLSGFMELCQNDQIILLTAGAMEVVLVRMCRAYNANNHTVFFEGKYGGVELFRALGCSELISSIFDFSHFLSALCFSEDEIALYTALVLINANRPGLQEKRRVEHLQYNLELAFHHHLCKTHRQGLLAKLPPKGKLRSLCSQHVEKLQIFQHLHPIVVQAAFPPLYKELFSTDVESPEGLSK
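In this cell-based reporter format, copper sulfate (700 uM final) drives Gal4–ROR gamma fusion expression from a metallothionein promoter in Drosophila Schneider cells; compounds preincubated 1 hr, reporter read after 20 hr at ambient temperature.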
Giardia killer: Giardia lamblia killing; Giardia lamblia trophozoite viability; activity change, % at 7.66 µM, hits read low; hit rate 0.15% among 340,000; AID 540267; in the data active = activity change below about -80%; inconclusive = between about -30% and that limit;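 note: parasites exposed to compound for two days anaerobically before the ATP read; % is set by controls: 0 for no effect and ±100 for the full control effect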
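Anaerobic 48 hrs incubation at 37 deg C of 100 trophozoites/well with test compounds; ATPLite 1-Step luminescence, 15-30 min RT, reports cellular ATP as viability.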
VP16 counter: counter-screen for ROR gamma inhibitors: Gal4-VP16 reporter; AID 2546; Potency, µM (highest dose often 53.6 µM), without a hit: at the top dose activity, negative = inhibition, most hits filed as inhibitors; hit rate 3.5% among 310,000; Drosophila S2 Gal4-VP16 UAS-luciferase, luminescence, 20 h;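 note: Gal4-VP16 expression switched on by copper sulfate through the metallothionein promoter; potency is the fitted concentration of half-maximal effect; % is set by controls: 0 for no effect and ±100 for the full control effect; nearly all actives have a fitted effect of over 50% in size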
Active calls of the source: *; ? = inconclusive; / = no result shown; [ ] = dose if it differs, or a comment. Unless noted, calls come from the whole dose curve; as a rule, active = well fitted curve in the direction sought with a large enough effect; inconclusive = small, poorly fitted or top-dose-only effect, or another doubt; inactive = no such curve, though single readings can be large; an effect the other way counts as inactive or inconclusive.

SMILES	ELG1 DNA repair	p53 reactivator	BRCA1 expr act	RORgamma inh	Giardia killer	VP16 counter
C=CC[C@H](CC(=O)N(CCO)Cc1ccccc1)C(=O)NC[C@H](OC(=O)[C@@H](CC=C)CC(=O)OC(C)(C)C)c1ccccc1	21µM*	1%	-58%	/	-3	/
CCOc1ccc(-n2c(O)c(N=Nc3c(C)n(C)n(-c4ccccc4)c3=O)c(=O)[nH]c2=O)cc1	0%	3%	-2%	-1%	?	6%
C[S@@](=O)CCCCN=C=S	/	/	/	3.2µM*	/	-11%
COc1ccc(C[C@H]2NC[C@H](O)[C@@H]2OC(C)=O)cc1	/	/	/	?	/	35µM*
Cn1c(O)c(C=NCCN2CCN(C(=O)Nc3ccccc3)CC2)c(=O)n(C)c1=O	-2%	8%	4%	20%	2	0%
Cc1ccc(C(=O)Nc2nc3ccccc3n2CCN2CCCC2)cc1	?	?	-5%	2.5µM*	-5	7.1µM*
N#CCCn1cc(C(=O)Nc2ccc([N+](=O)[O-])cc2)c(-c2ccc3c(c2)OCCO3)n1	?	-11%	-47%	?	-1	?
CCOc1ccc(-n2c(-c3cccs3)nc3ccccc3c2=O)cc1	-6%	-1%	-16%	-10%	?	6%
COc1ccc(-n2c(/C=C/c3ccc(O)cc3)nc3ccccc3c2=O)cc1	?	/	-62%	9%	-23	-6%
Cc1ccc(NC(=O)c2cn(CCC#N)nc2-c2ccc3c(c2)OCCO3)c([N+](=O)[O-])c1	18µM*	-17%	5%	9%	4	5%
CNC(C(=O)c1ccccc1)C(OC)c1cccc([N+](=O)[O-])c1 (stereo unspecified)	3%	-5%	19%	-3%	12	9%
S=C1CN=C(c2ccccc2)c2cc(Cl)ccc2N1	?	-4%	-10%	2µM*	-1	6.3µM*
CCC1C=CC=CC[C@H](C)[C@@H](O)[C@](C)(O)C(=O)[C@@H](C)[C@H](O)[C@@H](C)C(=O)[C@H](C)[C@@H](O)[C@H](C)C=CC(=O)OC2[C@@H](C)C(CC1)OC1(CC[C@@H](C)C(C[C@H](C)O)O1)[C@@H]2C (stereo partly specified)	12µM*	-4%	/	/	/	/
CC(=O)Nc1ccc(S(=O)(=O)N2CCSC2c2ccc(C)cc2)cc1 (stereo unspecified)	16µM*	-3%	-27%	20%	-7	-1%
COC(=O)C1=C(c2ccc(C(C)=O)cc2)C[C@@H]2CC[C@H]1N2C(=O)NCc1ccc(C(F)(F)F)cc1	7%	-5%	-22%	/	-1	/
O=C(Nc1ccccc1C(=O)N/N=C/c1ccco1)c1ccccc1Cl	3%	-2%	-2%	3.5µM*	3	?
CCCCCCC(=O)N/N=C/c1c(O)n(C(C)CC)c(=S)[nH]c1=O (stereo unspecified)	?	1%	-66%	10µM*	-23	?
On1ccccc1=S	?	2%	-12%	/	-19	/
O=C1Nc2ccc(Cl)cc2C(c2ccccc2)=NC1O (stereo unspecified)	/	/	/	4%	/	0%
CCN1CCN(c2nc3ccccc3s2)CC1	?	8%	?	-34%	-20	-20%
CCn1c(NN=O)nc2ccccc21	0%	12%	-59%	0.5µM*	8	?
Nc1cc(Cl)cc(C(=O)O)c1Cl	8%	15%	-7%	6%	43	10%
Cc1cccc(N2CCN(C(=O)c3ccc(CNc4c(N5CCC(C)CC5)c(=O)c4=O)cc3)CC2)c1C	?	-1%	-6%	-13%	-1	-9%
C[C@@]12C=CC(=O)C=C1CCC1C2CC[C@]2(C)C(=O)CCC12 (stereo partly specified)	/	/	/	-1%	/	5%
COc1ccc(CC2NCC(O)C2OC(C)=O)cc1 (stereo unspecified)	/	/	?	?	?	0.079µM*
SMILES	ELG1 DNA repair	p53 reactivator	BRCA1 expr act	RORgamma inh	Giardia killer	VP16 counter
COC(=O)C1=C(c2cccc(OCc3ccccc3)c2)C[C@@H]2CC[C@H]1N2C(=O)NCc1ccc(N(C)C)cc1	?	-2%	-48%	/	-8	/
CCC(=NC(C)c1ccccc1)c1c(O)n(C)c(=O)n(C)c1=O (stereo unspecified)	?	-16%	-68%	?	-3	13µM*
CN1CCC2(CC1)N=C(c1ccc(F)cc1)C(=S)N2	17%	1%	-9%	13µM*	-11	1%
CC(C)Sc1nnc(OC(=O)N(C)C)n1-c1ccccc1	-2%	0%	9%	7%	-8	2%
Cc1ccccc1C1=NCC(=O)N(CC(=O)NCc2ccco2)c2sc3c(c21)CCCC3	?	-2%	-2%	?	-3	13µM*
O=C(Cc1ccccc1F)N1CCN(CC(=O)N2CCCC2)CC1	8%	-7%	-14%	/	6	/
Cc1ccnc(-n2c(C)cc(C=C3C(=O)N(C)C(=S)N(C)C3=O)c2C)c1	0%	-2%	9%	-11%	9	-8%
CS(=O)(=O)c1ccc(C2=C(CNC(=O)c3ccncc3)[C@H]3CC[C@@H](C2)N3Cc2ccccc2)cc1	/	/	12%	/	/	/
CN1C(=O)/C(=C/c2cccn2-c2ccc3ccccc3c2)C(=O)NC1=S	?	4%	-32%	13µM*	-3	-88%
Cc1ccccc1C(=O)NNC(=S)NC(=O)COc1ccccc1	1%	-2%	-1%	13µM*	4	?
CC1=CC2/C=C(\C)CCC(O)C(O)/C=C/C(=O)C23C(=O)NC(CC(C)C)C3C1C (stereo unspecified)	?	-12%	-89%	5µM*	-28	7.1µM*
COC(C)C(O)(C(=O)OC1=CCN2CC[C@H](O)[C@H]12)C(C)C (stereo partly specified)	/	/	/	-11%	/	2%
C[C@@H]1C[C@H]2OC(=O)C3(CO3)[C@H]2[C@H](O)[C@]2(C)C(=O)C3OC3[C@@H]12 (stereo partly specified)	?	-14%	/	10µM*	/	?
CC[n+]1c(-c2ccccc2)c2cc(N)ccc2c2ccc(N)cc21	/	/	-89%	?	-3	11µM*
COc1ccc(-n2nc(C(=O)NCC(=O)N3CCC4(CC3)OCCO4)c3ccccc3c2=O)cc1	?	?	?	?	-25	?
CC(C)(C)C(=O)N1Cc2cc(N3CCOCC3)ccc2-n2nncc2C1	/	/	10%	/	/	/
Cc1ccc2c(c1N)C(=O)c1ccccc1C2=O	?	?	10µM*	-24%	-11	-12%
CN(C)c1ccc(/C=C2/C(=N\O)C3CCN2CC3)cc1	?	10%	4µM*	34%	6	1%
CCOP(=O)(OCC)c1nc(-c2ccc(Cl)cc2)oc1NCc1ccccc1	23µM*	2%	-34%	43%	6	-2%
N#Cc1nn(-c2c(Cl)cc(C(F)(F)F)cc2Cl)c(N)c1S(=O)C(F)(F)F (stereo unspecified)	/	/	/	?	/	20µM*
Cc1nccc2c1[nH]c1ccc(Br)cc12	-7%	-4%	-12%	/	-15	/
